# Screening data deposited in PubChem by several laboratories.
# The list is not random: actives were taken first. Their share in the collection is about 0.51%.
# phage Ecoli inh: growth loss of phage-infected E. coli, primary screen, RecBCD inhibitor project, absorbance, with phage, HTS. inhibition, % at 11.9 µM. 360,000 compounds, 0.26% hits; in the data active means inhibition above about 11%
# Tat export inh: E. coli Tat export inhibitors, primary screen, MC4100, TorA-mCherry reporter, fluorescence, single point | inhibition, % at 10 µM | 340,000 compounds, 0.036% hits;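 active means mean replicate inhibition at least 50% and at least half of replicates individually reaching 50%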;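 further: exported cargo escapes ClpAP degradation while cytoplasmic cargo is degraded and loses fluorescence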
# E coli growth-1: E. coli growth inhibition, primary screen, OD600; Escherichia coli growth, 23 h; active compounds read low; OD600 absorbance (test concentration not listed); 330,000 compounds, 0.21% hits; AID 1053175, 2014;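 active means OD600 absorbance below the run mean of sample wells minus 3.6 SD, in any replicate, cut at about 0.56 in these data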
# AddAB inh: growth inhibition of E. coli expressing H. pylori AddAB, primary screen, AddAB inhibitor project, absorbance | inhibition, % at 11.9 µM | 330,000 compounds, 0.29% hits; in the data active means inhibition above about 12%
# E coli growth-2: E. coli V3065 growth inhibition, primary screen, counter-screen for AddAB inhibitor project, absorbance, OD600; inhibition, % at 11.9 µM; 18 h; 330,000 compounds, 0.27% hits; AID 449728, 2010;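 active means inhibition above the campaign's mean inhibition across all tested compounds plus 3 SD, cut at about 9.9% in these data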;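 further: uninfected addAB+ strain grown without phage in ampicillin broth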
# Numbers stand for hits; . = inactive; ? = inconclusive; / = not tested or not shown; ! = not confirmed by another sample.
SMILES,phage Ecoli inh,Tat export inh,E coli growth-1,AddAB inh,E coli growth-2
Cc1cc(C)nc(NS(=O)(=O)c2ccc(NC(=O)Cn3c(=O)oc4ccccc43)cc2)n1,.,.,.,.,.
CCN1CCN(C(=S)NC(=O)c2cc(OC)c(OC)c(OC)c2)CC1,.,.,.,.,.
CC=CC=CC(=O)N1CC2(CC(c3cccc(NC(=O)COc4ccc(Cl)cc4)c3)=NO2)CC1C(N)=O (stereo unspecified),/,/,.,/,/
O=C(NN=Cc1ccc([N+](=O)[O-])o1)c1ccc(O)cc1,/,/,0.41,/,/
C=CCC(CC(=O)NC(CO)Cc1ccccc1)C(=O)NC(COC(=O)C(CC=C)CC(=O)OC(C)(C)C)Cc1ccccc1 (stereo unspecified),/,/,.,/,/
COc1nccnc1NS(=O)(=O)c1ccc(N=Cc2c(C)[nH]n(-c3ccccc3)c2=O)cc1,.,.,.,.,.
CC(=O)Oc1c(I)cc(I)cc1C(=O)Nc1ccc(Cl)cc1,.,.,/,.,12
COCCN1C(=O)NC(c2ccccc2)C(C(C)=O)=C1C (stereo unspecified),/,/,.,/,/
CC1CN(C(C)CO)C(=O)c2cccc(NC(=O)CCC(F)(F)F)c2OC1CN(C)S(=O)(=O)c1ccc(F)cc1 (stereo unspecified),/,/,.,/,/
O=C(Nc1ccc(Cl)cc1)Nc1ccc(S(=O)(=O)Nc2ncccn2)cc1,.,.,.,.,.
O=C(Nc1ccccc1C(=O)NC1CC1)c1ccc([N+](=O)[O-])o1,16,.,.,/,/
COc1ccc2cc(C3=CC(=O)CC(c4ccc5c(c4)OCO5)C3)ccc2c1 (stereo unspecified),/,/,.,/,/
CCCCCCCCCCCCCCCCn1cc[n+](C)c1,.,?,0.066,.,.
O=C(NCc1ccccc1Cl)C1CCN(S(=O)(=O)N2CCCCCC2)CC1,.,.,.,.,.
CCN(CC)c1ccc2cc(-c3nc4ccccc4[nH]3)c(=O)oc2c1,/,.,.,.,.
COc1ccccc1NC(=O)CN(Cc1ccco1)C(=O)c1cc2ccccc2o1,/,.,0.54,.,.
CCc1ncc(C)nc1CC,.,55,.,.,.
N#Cc1ccc(-c2nc3cc(Cl)ccc3c(=O)n2O)cc1,.,.,.,.,.
COc1ccc(NC(=O)c2ccc(Br)o2)cc1,.,.,.,.,.
Cc1ccc(/C=N/NC(=O)c2nnn(-c3nonc3N)c2CNc2ccccc2)cc1,.,.,/,.,.
Fc1ccc(NC(=S)Nc2ccc(F)c(Cl)c2)cc1Cl,/,.,0.495,.,.
COC1OC2O[C@@]3(C)CCC4C(C)CCC(C1C)[C@@]24OO3 (stereo partly specified),/,/,0.357,/,/
CCCCCCc1ccc(N2CC(Cc3ccccc3)C(CC(=O)NCc3ccc(OC)cc3)C2=O)cc1 (stereo unspecified),/,/,.,/,/
Oc1ccc(CN2CCc3ccccc3C2)c2cccnc12,.,.,0.47,.,.
CCOCCCNc1ncnc2c1[nH]c1ccccc12,.,.,.,.,.
SMILES,phage Ecoli inh,Tat export inh,E coli growth-1,AddAB inh,E coli growth-2
COC(=O)C1=C(C(=O)OC)C2N(C)c3ccc(OC)cc3[C@@]23CC(C(=O)OC)N(C(=O)CC(C)C)C3=N1 (stereo partly specified),/,/,.,/,/
O=C(Nc1cccc(Cl)c1)Nc1nccs1,.,.,0.54,.,.
CN(C)C=C(C#N)C(=O)NN=Cc1ccc(F)cc1,/,/,.,/,/
Fc1ccc2[nH]c3c(NCc4ccccc4)ncnc3c2c1,.,.,0.45,.,.
Cc1ccc(Cl)cc1N1CCN(C(=O)C(=O)N2CCCCC2)CC1,.,.,.,.,.
COc1ccc(-c2ccc(C3C4C=CCC[C@@]4(C)C(=O)N3Cc3ccccc3)c(F)c2)cc1 (stereo partly specified),/,/,.,/,/
Oc1c(C(c2ccccn2)N2CCCCC2)cc(Cl)c2cccnc12 (stereo unspecified),.,.,.,.,.
CC(C)(C)OC(=O)CC1CC=CCC(CC(=O)NCCO)C(=O)NCCOC1=O (stereo unspecified),/,/,.,/,/
CCOC(=O)C(C)NS(=O)(=O)N(Cc1ccccc1)C(C(=O)OC)C(C)C (stereo unspecified),/,/,.,/,/
CC(=O)c1cccc(N(CC(=O)NCCc2ccccc2)C(=O)c2csnn2)c1,.,.,0.534,.,.
CC1OC(=O)C(C)C1CC(O)[C@](C)(O)C1CC[C@@]2(O)C3=CC(=O)C4CC(O)C(O)C[C@]4(C)C3CC[C@]12C (stereo partly specified),/,/,.,/,/
O=C1Nc2ccc(Br)cc2C12NNc1ccccc1O2 (stereo unspecified),.,.,0.43,.,.
CC(=O)NS(=O)(=O)c1ccc(N)cc1,.,.,.,.,10!
NC(=O)C1CCOc2c(F)cc([N+](=O)[O-])cc2C(=O)NC(CO)C(=O)NCC(=O)N1 (stereo unspecified),/,/,.,/,/
CNC(=O)Cn1ncc2c(C)n(Cc3ccc(C)cc3)c(C)c2c1=O,.,.,.,.,.
FC(F)Sc1ccc(NC(=S)NC(c2ccccc2)c2ccccc2)cc1,.,.,.,.,.
CNS(=O)(=O)c1cccc(C(=O)OCC(=O)Nc2cc(F)ccc2F)c1,.,.,.,.,10.6
CCn1cc(S(=O)(=O)c2ccc(C)cc2)c(=O)c2cc(F)c(N3CCN(C)CC3)cc21,.,.,.,.,.
NC(=O)SCC(=O)Nc1ccc(Cl)cc1,.,.,0.534,.,.
COC1C(OC(N)=O)C(O)C(Oc2ccc3c(O)c(NC(=O)c4ccc(O)c(CC=C(C)C)c4)c(=O)oc3c2C)OC1(C)C (stereo unspecified),/,/,0.38,/,/
CCN1C(=O)C2C(c3ccc(SC4CCCCC4)c(OC)c3)N[C@@](Cc3ccccc3)(C(=O)OC)C2C1=O (stereo partly specified),/,/,.,/,/
Cc1nnc(NCc2cccc(Cl)c2)c2ccccc12,.,.,.,.,.
Cc1nc(N)nc(N)c1CCCc1ccc(Cl)c(Cl)c1,.,.,0.41,.,.
Cc1cc(C(=O)N/N=C/c2ccc(O)c(O)c2O)c(C)n1-c1ccccc1,20,.,/,/,/
O=[N+]([O-])c1ccc(-[n+]2ccc3ccccc3c2)c([N+](=O)[O-])c1,.,.,0.45,.,.
SMILES,phage Ecoli inh,Tat export inh,E coli growth-1,AddAB inh,E coli growth-2
CC(=O)Nc1ccc(C(=O)CCl)cc1,.,.,0.41,.,.
CCn1cc(C(=O)OCC(=O)NCc2ccccc2Cl)c(=O)c2ccc(C)nc21,.,.,0.51,.,.
Oc1c(Br)cc(Br)cc1/C=N/NC(=S)N[C@H]1CC2C=CC1C2 (stereo partly specified),.,.,/,.,10.1
O=C1CC2c3c(cccc3CN1Cc1ccccc1Br)CC(O)C2O (stereo unspecified),/,/,.,/,/
Cc1ccc(C(C)C)c(OCc2nn(CC(=O)c3ccc(Cl)cc3)c3[n+]2CCCCC3)c1,.,.,0.071,.,.
O=C(CCN1CCOCC1)NNC(=S)NC(=O)c1ccccc1,.,.,0.53,.,.
CCC(=O)NNC(=S)NC(=O)c1ccc(C)cc1,.,.,0.5,.,.
CCn1cc(C(=O)OCC(=O)Nc2c(C)cccc2C)c(=O)c2ccc(C)nc21,.,.,0.49,.,.
C=CCn1c(=O)c(C(=O)NCc2ccccc2)c(O)c2ccccc21,.,.,.,.,11
Cc1cc(C)cc(NC(=O)c2ccc([N+](=O)[O-])o2)c1,.,.,.,/,/
